According to PubChem BioAssay:

assay: small-molecule microarray binders of probe aLefty2, primary screen, biochemical, biotinylated probe, 635/667 nm fluorescence (AID 1094); details: higher = more signal;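 note: score merges spot fluorescence near 667 nm with spot signal-to-noise ratio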

SMILES	composite z-score
COCCOC(=O)N1C(=O)[C@@]2(c3cc(C#CCNC(N)=O)ccc31)[C@H](C(=O)NC[C@H](O)c1ccccc1)[C@H]1C(=O)O[C@H](c3ccccc3)[C@H](c3ccccc3)N1[C@@H]2c1ccc(OCCO)cc1	-0.0083
COC(=O)[C@@]1(Cc2ccc(F)cc2)[C@H]2c3cc(C(=O)N(C)C)n(CCn4cc([N+](=O)[O-])nc4C)c3C[C@H]2CN1C(=O)c1ccccc1	0.12
CN(C)CCCCNC(=O)[C@H]1C[C@H]2C(=O)N[C@@H](Cc3ccccc3)C(=O)N2[C@H]1c1cccc(OCCO)c1	-0.0924
CCCCN1CC=CC23O[C@@H]4/C=C\CCC(C)OC(=O)C4[C@H]2C(=O)N(C(C)CO)[C@@H]3C1=O (stereo not given in full)	-0.317
CCCCC(=C=CC[C@@H](O)c1cccc(OCCO)c1)CCO	-0.179
CN1C=C(C(=O)OCCS(C)(=O)=O)C(C(=O)OCCS(C)(=O)=O)=CC(CCCO)=CC1c1ccc(CN2CCCC2)cc1 (stereo not given)	0.383
C#CCN(C/C=C/c1ccccc1)[C@H](CO[Si](C)(C)C(C)(C)C)c1ccccc1	-0.264
O=C1O[C@H](c2ccccc2)[C@H](c2ccccc2)N2[C@H]1[C@@H](C(=O)N1CCN(c3ncccn3)CC1)[C@]1(C(=O)Nc3ccccc31)[C@H]2c1ccc(O)cc1	0.032
[N-]=[N+]=NCc1ccccc1[C@@H]1OC(c2ccc(OCCCO)cc2)=N[C@]1(Cc1ccccc1)C(=O)NCc1ccccc1	0.239
C=CCOC(=O)[C@H]1[C@@H]2C(=O)O[C@@H](c3ccccc3)[C@@H](c3ccccc3)N2[C@@H](c2ccc(OCCOC(=O)[C@@H]3C[C@@H]4C(=O)N[C@@H](CC(C)C)C(=O)N4[C@@H]3c3ccc(O)cc3)cc2)[C@]12C(=O)Nc1ccc(I)cc12	-0.103
